Screening data from PubChem BioAssay.
Pf growth 48h – P. falciparum growth inhibition at 48 hours (one generation). P. falciparum luciferase growth in erythrocytes, 48 h. Potency, µM (top dose mostly 28.7 µM), usual class: inhibitors. 5.9% of 310,000 active. AID 504832
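Firefly luciferase activity from engineered P. falciparum reports growth; inhibitors lower the luminescent signal. Cultures contained 2% hematocrit erythrocytes at 0.1% final parasitemia.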
NS1 function inh – blocks influenza NS1 protein function. Potency, µM (doses to about 46.1 µM). 0.4% of 270,000 active; calls by dose curve; also: actives are rising curves; nearly all actives have a fitted effect of over 50% in size
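Read-out: OD600 growth recovery of NS1-expressing budding yeast. Cells grown overnight at 30C in -URA glucose medium, washed, resuspended and diluted 1:100 in 2% galactose assay medium, pH 6.0. Same strain lacking NS1 served as positive control.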
Pf growth 96h – P. falciparum growth inhibition at 96 hour, primary screen for plastid delayed-death inhibitors; P. falciparum luciferase reporter growth, 96 h; Potency, µM (titrated, usually from 28.7 µM), usual class: inhibitors; 6.9% of 320,000 active
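Readout is luminescence from an integrated firefly luciferase in P. falciparum. Red cells, 2% hematocrit and 0.05% parasitemia final, were cultured with compound through two parasite generations (96 hours) at 37 C, 5% CO2.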
Shiga inhibitor – Shiga toxin inhibition | 9.2% of 290,000 active | Vero cells, Shiga toxin protein synthesis inhibition reporter | inhibition, % at 38.7 µM; in the data active = inhibition mostly above about 28%, no sharp cut-off; inactive = mostly below about 43%
Sm TGR block – S. mansoni TGR enzyme inhibition; 3% of 360,000 active; Potency, µM (highest dose often 114 µM), hits mostly inhibitors; AID 485364; purified TGR, DTNB reduction, TNB absorbance 405 nm; also: nearly all actives have a fitted effect of over 60% in size
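Kinetic colorimetric format: TGR-catalysed, NADPH-driven DTNB reduction monitored via TNB absorbance. Enzyme dispensed at 20 nM; compound exposure 15 min at room temperature before reaction start.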
Cycloheximide cs – counter-screen for Shiga toxin inhibitors: cycloheximide protein synthesis inhibition | cell reporter, cycloheximide protein synthesis inhibition counterscreen | max response, % | 12% of 300,000 active | AID 2314; in the data active = max response mostly above about 13%, no sharp cut-off; inactive = mostly below about 14%; also: read at 38.3 µM for the half of the compounds with a filed dose
Hits are given with their value; 0 = inactive; ? = inconclusive; - = no result shown. Rows were chosen to be rich in hits. Some 21% of all compounds tested hit in one or more screens of this group. Unless noted, calls follow the shape of the dose curve; as a rule, active = well fitted curve in the direction sought with a large enough effect; inconclusive = small, poorly fitted or top-dose-only effect, or another doubt; inactive = no such curve, though single readings can be large; an effect the other way counts as inactive or inconclusive.

SMILES	Pf growth 48h	NS1 function inh	Pf growth 96h	Shiga inhibitor	Sm TGR block	Cycloheximide cs
O=C(Cn1ccc(=O)[nH]c1=O)NCCO	0	-	?	0	0	0
O=C(Nc1cccc2ccccc12)/C(=C/c1ccc([N+](=O)[O-])cc1)NC(=O)c1ccccc1	?	?	9.3µM	0	0	0
CCc1ccccc1NC(=O)C(CC)Sc1ncnc2c1sc1ccccc12 (stereo unspecified)	-	-	-	-	0	-
CCCc1cc(C(=O)Nc2cccc(C(C)=O)c2)no1	-	0	?	67	0	31
CCOC(=O)c1ccc(NC(=O)NC2CC3CCC(C2)N3)cc1 (stereo unspecified)	0	0	0	0	0	0
C/C(=N\NC(=O)c1ccc(NS(=O)(=O)c2cccs2)cc1)c1ccc(C(C)(C)C)cc1	0	0	?	0	0	0
O=C(Nc1nc2ccsc2c(=O)s1)c1ccco1	0	0	0	97.2	0	27.4
CCOC(=O)c1ccc(N2C(=O)CC(Nc3ccc(CCO)cc3)C2=O)cc1 (stereo unspecified)	0	0	0	0	0	0
C[C@H](NC(=O)CNC(=O)[C@@H](NC(=O)[C@H](Cc1ccccc1)NC(=O)CNC(=O)CNC[C@@H](N)Cc1ccccc1)[C@@H](C)O)C(=O)N[C@@H](CCCN=C(N)N)C(=O)N[C@@H](CCCCN)C(=O)N[C@@H](CO)C(=O)N[C@@H](C)C(=O)N[C@@H](CCCN=C(N)N)C(=O)N[C@@H](CCCCN)C(N)=O	-	-	-	0	-	0
O=S(=O)(c1ccc(SCc2cccc(Cl)c2)nc1)N1CCCC1	0	-	0	-	0	-
COc1ccc(C(=O)Nc2nnc(Cc3ccc(OC)c(OC)c3)s2)c(OC)c1	2.3µM	0	0	0	0	13
COc1ccc(C(=O)Oc2cccnc2)cc1	-	0	0	0	0	0
Cc1cc2c3c([nH]c2cc1S(=O)(=O)NCc1ccc(CN2CCCCCC2)o1)CCCC3=O	?	0	0	0	0	0
C/C=C/c1ccc(OCC(=O)O)c(OC)c1	0	0	0	0	?	0
CC(=O)Nc1ccc(SCC(=O)c2cc(C)n(CC(F)(F)F)c2C)cc1	-	0	0	71	0	35
COc1ccc(N2CCN(Cc3nc4c(c(=O)[nH]c(=O)n4C)n3Cc3ccccc3F)CC2)cc1	-	-	-	-	0	-
O=C1CCC(/C=C/c2ccccc2)=NN1Cc1ccc(F)cc1	0	-	0	0	0	0
O=C(C1=NNCC1c1ccccc1)C1CO1 (stereo unspecified)	0	0	?	0	?	0
Oc1ccc(/C=N/N2CCCCC2)c(O)c1	0	0	0	106.5	0	48.5
O=C(Nc1ccc(N2CCOCC2)cc1)Nc1ccc2nc(-c3ccco3)c(-c3ccco3)nc2c1	?	0	0	0	4.5µM	0
CCOC(=O)c1ccc(N/N=C/c2cc(Br)cc([N+](=O)[O-])c2O)cc1	0	0	0	0	-	0
O=C(Nc1ccc(N2CCOCC2)c(Cl)c1)c1cccnc1	0	0	0	52.7	0	26.2
CC(C)(C)C(=O)Nc1ccccc1C(=O)OCC(=O)c1ccc2c(c1)OCCO2	0	0	0	78	0	69
O=[N+]([O-])c1ccc(COc2cccc3cccnc23)cc1	0	0	0	142.7	0	67.9
O=C(NCc1ccccc1)c1ccc2c(c1)CCN2S(=O)(=O)c1ccc(Cl)cc1	-	-	-	-	0	-
SMILES	Pf growth 48h	NS1 function inh	Pf growth 96h	Shiga inhibitor	Sm TGR block	Cycloheximide cs
CCCNC(=O)c1ccc2c(c1)C1C3CCC(C3)C1C(c1ccccc1)N2 (stereo unspecified)	9.3µM	0	-	0	0	0
COc1cc(/C=C(\NC(C)=O)C(=O)Nc2cccc(O)c2)ccc1OC(C)=O	0	0	?	0	50.1µM	0
CCC(C)Nc1nc(-c2ccc3c(c2)NC(=O)CO3)cs1 (stereo unspecified)	0	0	0	50	0	0
CCCCC/C=C\C[C@H](O)/C=C/c1cccc(C[C@H](O)CCCCO)n1	13.1µM	0	?	0	?	0
C=C1C(=O)O[C@@H]2[C@@H]1CC/C(C)=C\CC[C@@]1(C)O[C@H]21	?	-	9.53µM	-	-	-
COc1ccc(C(=O)NC(=S)Nc2ccc(S(=O)(=O)Nc3cc(C)on3)cc2)cc1OC	0	0	0	0	18µM	0
Cc1ccc(-c2[nH]c3ccccc3c2C(C[N+](=O)[O-])c2ccco2)cc1 (stereo unspecified)	9.3µM	0	-	0	79µM	20
CCN(Cc1ccccc1)c1ccc(/C=C(\C#N)c2ccccn2)cc1	0	0	?	98	0	56
Cc1c(C(=O)Nc2cccc(C#N)c2)sc2nc3n(c(=O)c12)CCCCC3	-	-	-	-	5.6µM	-
COC(=O)c1ccccc1C(=O)N1CCCC(CNC(=O)c2ccc(F)cc2)C1 (stereo unspecified)	0	0	0	0	0	11.5
COc1ccc(-n2nnnc2SCC(=O)c2cccc(OC)c2)cc1	0	0	?	0	0	0
Cc1ccccc1S(=O)(=O)Cc1ccc(C(=O)NC2CCCCC2)o1	0	0	0	0	0	0
